According to paper PMC7862700, “An all-to-all approach to the identification of sequence-specific readers for epigenetic DNA modifications on cytosine”:

Legend:
Test in all cases: DAPPL (digital affinity profiling via proximity ligation, sequencing); 10 mM Tris-HCl pH 7.5, 50 mM NaCl, 1 mM DTT, 4% glycerol, room temperature, 30 min; GST-TFs on glutathione beads, 16-mer random dsDNA library, 0.1% formaldehyde crosslink after washing; high values mean tight binding
Details in all cases: protein: recombinant; tags: N-terminal GST; dsDNA, one strand shown
ELK1 = molecular target: T1, ELK1 (Homo sapiens, UniProt P19419 1-428)
T1 sequence: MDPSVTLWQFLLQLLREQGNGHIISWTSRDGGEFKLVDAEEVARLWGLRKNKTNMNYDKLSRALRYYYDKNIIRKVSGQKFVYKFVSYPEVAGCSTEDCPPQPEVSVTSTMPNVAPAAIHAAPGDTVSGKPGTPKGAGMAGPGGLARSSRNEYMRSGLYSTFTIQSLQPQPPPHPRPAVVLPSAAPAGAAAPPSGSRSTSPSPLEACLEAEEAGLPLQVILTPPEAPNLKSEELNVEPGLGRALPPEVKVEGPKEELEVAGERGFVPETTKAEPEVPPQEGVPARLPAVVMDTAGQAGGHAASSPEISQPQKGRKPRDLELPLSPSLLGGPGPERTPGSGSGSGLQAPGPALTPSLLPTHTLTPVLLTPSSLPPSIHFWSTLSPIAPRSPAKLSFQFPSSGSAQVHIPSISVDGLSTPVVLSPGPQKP
Summary of the method: (§1)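 Yeast served to express human transcription factors as GST fusions, which were then captured on glutathione beads and labelled with DNA barcodes. Pooled with a tag-only sample, they were incubated with 200 nmole of a 16-mer random double-stranded DNA library for 30 min at room temperature in Tris/NaCl/DTT/glycerol buffer, washed, crosslinked with 0.1% formaldehyde, ligated by proximity, amplified by PCR and sequenced. Dividing each hexamer's read frequency for a factor by its frequency for the tag-only sample gives the binding signal.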

GABPA = molecular target: T2, GABPA (Homo sapiens, UniProt Q06546 1-454)
T2 sequence: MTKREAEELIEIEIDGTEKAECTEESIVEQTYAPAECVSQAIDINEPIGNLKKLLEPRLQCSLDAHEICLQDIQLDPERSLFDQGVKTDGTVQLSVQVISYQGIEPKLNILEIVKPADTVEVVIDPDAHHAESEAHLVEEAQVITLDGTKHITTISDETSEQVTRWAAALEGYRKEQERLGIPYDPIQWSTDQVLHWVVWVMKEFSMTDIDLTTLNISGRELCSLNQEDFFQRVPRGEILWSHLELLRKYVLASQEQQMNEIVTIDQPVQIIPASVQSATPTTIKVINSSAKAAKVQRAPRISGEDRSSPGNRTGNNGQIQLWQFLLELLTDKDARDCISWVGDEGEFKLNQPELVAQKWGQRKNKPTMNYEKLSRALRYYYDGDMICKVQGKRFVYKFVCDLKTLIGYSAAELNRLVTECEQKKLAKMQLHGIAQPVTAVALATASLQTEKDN
Summary of the method: as §1

ERG = molecular target: T3, ERG (Homo sapiens, UniProt P11308 1-479)
T3 sequence: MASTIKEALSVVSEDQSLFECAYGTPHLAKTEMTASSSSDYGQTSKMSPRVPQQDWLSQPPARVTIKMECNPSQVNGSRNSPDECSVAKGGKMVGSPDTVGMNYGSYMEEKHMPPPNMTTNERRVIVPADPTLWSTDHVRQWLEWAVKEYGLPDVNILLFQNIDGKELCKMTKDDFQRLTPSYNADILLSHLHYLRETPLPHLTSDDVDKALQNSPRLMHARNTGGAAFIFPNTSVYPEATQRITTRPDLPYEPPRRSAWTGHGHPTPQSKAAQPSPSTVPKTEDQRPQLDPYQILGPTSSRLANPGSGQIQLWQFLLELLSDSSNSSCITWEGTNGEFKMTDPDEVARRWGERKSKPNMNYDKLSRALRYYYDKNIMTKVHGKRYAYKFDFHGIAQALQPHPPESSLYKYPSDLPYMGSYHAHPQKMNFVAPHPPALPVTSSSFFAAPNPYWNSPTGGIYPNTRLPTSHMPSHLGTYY
Summary of the method: as §1

ELF1 = ELF1 (Homo sapiens, UniProt P32519 1-619)
Chain of ELF1 (P32519 whole entry): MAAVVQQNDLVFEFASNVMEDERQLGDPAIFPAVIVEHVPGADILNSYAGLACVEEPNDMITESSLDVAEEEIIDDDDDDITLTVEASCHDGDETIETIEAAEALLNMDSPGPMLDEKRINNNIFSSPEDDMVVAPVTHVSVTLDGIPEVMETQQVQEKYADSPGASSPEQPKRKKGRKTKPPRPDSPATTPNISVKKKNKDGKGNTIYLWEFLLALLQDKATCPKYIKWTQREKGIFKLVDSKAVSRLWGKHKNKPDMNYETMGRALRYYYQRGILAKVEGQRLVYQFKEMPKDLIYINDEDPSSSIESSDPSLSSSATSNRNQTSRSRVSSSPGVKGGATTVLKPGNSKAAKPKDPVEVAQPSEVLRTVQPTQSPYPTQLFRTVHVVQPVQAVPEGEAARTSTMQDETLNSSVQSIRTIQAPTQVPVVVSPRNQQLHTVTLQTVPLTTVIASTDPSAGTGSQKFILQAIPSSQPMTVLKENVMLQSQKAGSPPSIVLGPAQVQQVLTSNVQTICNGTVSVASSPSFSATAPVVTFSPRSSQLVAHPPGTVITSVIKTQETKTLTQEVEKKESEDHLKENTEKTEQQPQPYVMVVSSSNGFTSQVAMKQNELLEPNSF
Summary of the method: as §1

EHF = molecular target: T4, EHF (Homo sapiens, UniProt Q9NZC4 1-300)
T4 sequence: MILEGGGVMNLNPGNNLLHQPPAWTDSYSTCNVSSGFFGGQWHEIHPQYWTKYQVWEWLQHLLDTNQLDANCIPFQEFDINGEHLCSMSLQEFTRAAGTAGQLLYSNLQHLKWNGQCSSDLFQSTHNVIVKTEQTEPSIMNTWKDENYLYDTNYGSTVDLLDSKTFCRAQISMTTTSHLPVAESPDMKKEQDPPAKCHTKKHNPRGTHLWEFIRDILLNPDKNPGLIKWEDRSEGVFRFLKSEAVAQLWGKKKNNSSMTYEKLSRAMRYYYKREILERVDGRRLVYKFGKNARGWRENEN
Summary of the method: as §1

SPIB = SPIB (Homo sapiens, UniProt Q01892 1-262)
Chain of SPIB (Q01892 whole entry): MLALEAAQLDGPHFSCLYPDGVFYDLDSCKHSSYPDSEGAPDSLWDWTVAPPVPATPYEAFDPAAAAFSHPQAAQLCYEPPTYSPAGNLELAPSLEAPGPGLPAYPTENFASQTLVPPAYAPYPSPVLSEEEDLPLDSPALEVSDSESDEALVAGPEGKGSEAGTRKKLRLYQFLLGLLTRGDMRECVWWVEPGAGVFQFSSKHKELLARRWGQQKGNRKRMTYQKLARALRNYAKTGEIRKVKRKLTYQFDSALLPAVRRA
Summary of the method: as §1

FEV = molecular target: T5, FEV (Homo sapiens, UniProt Q99581 1-238)
T5 sequence: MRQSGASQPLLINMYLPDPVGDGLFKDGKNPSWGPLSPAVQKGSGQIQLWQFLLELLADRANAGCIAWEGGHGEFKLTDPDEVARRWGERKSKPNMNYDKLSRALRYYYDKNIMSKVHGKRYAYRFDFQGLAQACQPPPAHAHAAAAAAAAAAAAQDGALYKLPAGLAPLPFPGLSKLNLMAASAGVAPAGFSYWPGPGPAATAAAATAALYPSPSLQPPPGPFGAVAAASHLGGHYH
Summary of the method: as §1

ETV5 = ETV5 (Homo sapiens, UniProt P41161 1-510)
Chain of ETV5 (P41161 whole entry): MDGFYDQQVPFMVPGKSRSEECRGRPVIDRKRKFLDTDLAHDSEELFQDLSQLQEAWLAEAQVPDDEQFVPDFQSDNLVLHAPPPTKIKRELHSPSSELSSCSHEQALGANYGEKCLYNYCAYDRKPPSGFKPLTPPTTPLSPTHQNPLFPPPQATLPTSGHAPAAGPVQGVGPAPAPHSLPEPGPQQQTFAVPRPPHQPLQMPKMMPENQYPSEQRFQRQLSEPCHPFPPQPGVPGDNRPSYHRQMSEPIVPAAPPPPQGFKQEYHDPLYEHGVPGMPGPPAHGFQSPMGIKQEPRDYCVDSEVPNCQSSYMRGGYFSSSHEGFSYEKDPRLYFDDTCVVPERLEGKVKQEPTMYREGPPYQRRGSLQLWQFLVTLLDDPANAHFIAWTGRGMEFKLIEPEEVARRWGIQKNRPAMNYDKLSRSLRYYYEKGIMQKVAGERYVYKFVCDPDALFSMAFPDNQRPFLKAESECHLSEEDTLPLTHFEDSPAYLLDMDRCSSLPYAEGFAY
Summary of the method: as §1

ELF4 = ELF4 (Homo sapiens, UniProt Q99607 1-663)
Chain of ELF4 (Q99607 whole entry): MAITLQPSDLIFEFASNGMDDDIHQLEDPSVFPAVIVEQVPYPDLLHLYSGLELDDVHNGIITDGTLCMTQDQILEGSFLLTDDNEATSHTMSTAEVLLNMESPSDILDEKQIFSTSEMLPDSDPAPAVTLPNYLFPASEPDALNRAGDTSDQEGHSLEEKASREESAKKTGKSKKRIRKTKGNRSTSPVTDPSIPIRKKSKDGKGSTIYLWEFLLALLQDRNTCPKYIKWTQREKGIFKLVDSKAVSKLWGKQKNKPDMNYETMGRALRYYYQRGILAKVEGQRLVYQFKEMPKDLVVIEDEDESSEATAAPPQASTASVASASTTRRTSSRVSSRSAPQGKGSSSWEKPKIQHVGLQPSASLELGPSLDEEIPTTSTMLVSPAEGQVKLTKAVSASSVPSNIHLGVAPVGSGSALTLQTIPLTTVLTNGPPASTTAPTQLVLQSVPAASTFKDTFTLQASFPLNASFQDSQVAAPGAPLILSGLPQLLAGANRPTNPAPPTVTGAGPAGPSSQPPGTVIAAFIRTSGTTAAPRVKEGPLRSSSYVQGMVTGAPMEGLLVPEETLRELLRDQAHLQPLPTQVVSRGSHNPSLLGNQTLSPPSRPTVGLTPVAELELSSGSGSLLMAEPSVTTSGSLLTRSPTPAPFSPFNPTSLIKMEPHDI
Summary of the method: as §1

TGCCCA
binding signal (ELK1): 1.23 fold enrichment (6-mer frequency, TF over GST control)
binding signal (GABPA): 1.19 fold enrichment (6-mer frequency, TF over GST control)
binding signal (ERG): 1.14 fold enrichment (6-mer frequency, TF over GST control)
binding signal (ELF1): 1.16 fold enrichment (6-mer frequency, TF over GST control)
binding signal (EHF): 1.08 fold enrichment (6-mer frequency, TF over GST control)
binding signal (SPIB): 1.12 fold enrichment (6-mer frequency, TF over GST control)
binding signal (FEV): 1.21 fold enrichment (6-mer frequency, TF over GST control)
binding signal (ETV5): 1.2 fold enrichment (6-mer frequency, TF over GST control)
binding signal (ELF4): 1.2 fold enrichment (6-mer frequency, TF over GST control)
